# Assay results as given in the supplement of paper PMC12350171.
# Where a name gives a salt, the structure may show the parent alone. A number with no mark means an inactive call.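 Rule for the calls: active = normalised median growth AUC below 0.1 of DMSO control; inactive = AUC 0.1 or higher.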
# Assays:
# Assay in all cases: growth AUC normalised to DMSO control (median) (fraction of control); higher = less growth inhibition, active = hit call of the paper
# Conditions in all cases: 20 µM
# [1] = system: P. vulgatus RND KO
# How it was run: (§1)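 For normalised area under the curve, growth curves were truncated at entry into stationary phase, integrated by the trapezoidal rule and divided against vehicle wells on the same plate. The curves came from strains passaged twice overnight without oxygen and then grown in mGAM in 96-well plates at a starting OD578 of 0.01. Each well held an approved-drug library compound at 20 μM with 1% DMSO, and OD578 was read hourly for 24 h in an anaerobic incubator. Values are medians of three biological replicates.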
# [2] = system: P. vulgatus WT
# How it was run: as §1
# [3] = system: S. enterica typhimurium WT
# How it was run: as §1
# [4] = system: S. enterica typhimurium tolC KO
# How it was run: as §1
# 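Note: active when median AUC fell below 0.1.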
Compound,growth AUC normalised to DMSO control [1],growth AUC normalised to DMSO control [2],growth AUC normalised to DMSO control [3],growth AUC normalised to DMSO control [4]
NC(=O)c1ncn([C@@H]2O[C@H](CO)[C@@H](O)[C@H]2O)c1O [Mizoribine],1.04,1.01,1.01,0.996
CC=CC1=C(C(=O)O)N2C(=O)[C@@H](NC(=O)[C@H](N)c3ccc(O)cc3)[C@H]2SC1 [Cefprozil],1.45,1.42,1.01,0.983
C=C(NC(=O)C(=C)NC(=O)c1csc(C2=N[C@@H]3c4csc(n4)[C@H]4NC(=O)c5csc(n5)[C@H]([C@](C)(O)[C@@H](C)O)NC(=O)[C@H]5CSC(=N5)/C(=C/C)NC(=O)[C@H]([C@@H](C)O)NC(=O)c5csc(n5)[C@]3(CC2)NC(=O)[C@H](C)NC(=O)C(=C)NC(=O)[C@H](C)NC(=O)[C@H]([C@@H](C)CC)N[C@@H]2C=Cc3c([C@H](C)O)cc(nc3[C@H]2O)C(=O)O[C@@H]4C)n1)C(N)=O [Thiostrepton],0.0151 (active),0.0162 (active),1,1
CCOc1ccccc1C(N)=O [Ethenzamide],1.02,1.03,1,1
CCOC(=O)[C@H](CCc1ccccc1)N[C@H]1CS[C@H](c2cccs2)CN(CC(=O)O)C1=O [Temocapril hydrochloride],1.02,1.03,1,1
O=C(NCCCN1CCOCC1)c1ccc(Cl)cc1 [Eprobemide],1.04,1.03,1.01,1
C[C@@H](CN1CC(=O)NC(=O)C1)N1CC(=O)NC(=O)C1 [Dexrazoxane hydrochloride],1.01,0.988,1.01,0.989
NCCc1c[nH]cn1 [Histamine dihydrochloride],0.991,0.979,1,0.982
CN(C)c1cc(NC(=O)CNC(C)(C)C)c(O)c2c1C[C@H]1C[C@H]3[C@H](N(C)C)C(=O)C(C(N)=O)=C(O)[C@@]3(O)C(=O)C1=C2O [Tigecycline],0.987,0.997,0.995,0.997
CC(=O)OCC(=O)[C@@]1(O)CC[C@H]2[C@@H]3CCC4=CC(=O)C=C[C@]4(C)[C@@]3(Cl)[C@@H](Cl)C[C@@]21C [Dichlorisone acetate],0.976,0.97,0.989,0.956
CCN1CCN(c2cc3c(cc2F)c(=O)c(C(=O)O)cn3C2CC2)CC1 [Enrofloxacin],0.0121 (active),0.0049 (active),0.00541 (active),0.00221 (active)
Cn1c(NCCN(CCO)CCCc2ccc([N+](=O)[O-])cc2)cc(=O)n(C)c1=O [Nifekalant],1.06,1.03,1.02,1
OCC(CO)N[C@H]1C[C@](O)(CO)[C@@H](O)[C@H](O)[C@H]1O [Voglibose],1.04,1.02,0.977,1.02
O=C(O)Cc1csc(-c2ccc(Cl)cc2)n1 [Fenclozic acid],1.01,1.03,1.01,0.98
CCCSS/C(CCO)=C(/C)N(C=O)Cc1cnc(C)nc1N [Prosultiamine],1.09,1.06,0.997,1.02
N[C@@H](CCC(=O)N[C@@H](CS)C(=O)NCC(=O)O)C(=O)O [Glutathione],0.996,1,1,0.956
CC(=O)Nc1ccc(C(=O)O)cc1 [Acedoben],0.997,1.01,1,0.997
O=C1OC(c2ccc(O)cc2)(c2ccc(O)cc2)c2ccccc21 [Phenolphthalein],0.979,0.994,1.02,0.524
C/C(O)=C(\C#N)C(=O)Nc1ccc(C(F)(F)F)cc1 [Teriflunomide],0.969,0.982,1,0.88
C[C@H](Cc1cc2c(c(C(N)=O)c1)N(CCCO)CC2)NCCOc1ccccc1OCC(F)(F)F [Silodosin],1.06,1.05,1.01,0.961
CCC(=O)O[C@@H]1CC(=O)O[C@H](C)C/C=C/C=C/[C@H](O)[C@H](C)C[C@H](CC=O)[C@H](O[C@@H]2O[C@H](C)[C@@H](O[C@H]3C[C@@](C)(O)[C@@H](OC(=O)CC)[C@H](C)O3)[C@H](N(C)C)[C@H]2O)[C@H]1OC [Midecamycin],0.00894 (active),0.0119 (active),0.998,0.0799 (active)

Compound,growth AUC normalised to DMSO control [1],growth AUC normalised to DMSO control [2],growth AUC normalised to DMSO control [3],growth AUC normalised to DMSO control [4]
Cc1c(O)cccc1C(=O)N[C@@H](CSc1ccccc1)[C@H](O)CN1C[C@H]2CCCC[C@H]2C[C@H]1C(=O)NC(C)(C)C [Nelfinavir mesylate],0.912,0.954,1,0.962
O=C(O)CNC(=O)c1ccccc1 [Hippuric acid],1.1,1.05,1.01,1.02
N=C(N)Nc1ccc(C(=O)Oc2ccc3cc(C(=N)N)ccc3c2)cc1 [Nafamostat Mesylate],1.11,1.03,0.997,0.999
CC(=O)NS(=O)(=O)c1ccc(NC(=O)c2ccccc2C(=O)O)cc1 [Phthalylsulfacetamide],0.999,0.997,1,1
CCOc1nc2cccc(C(=O)OCc3oc(=O)oc3C)c2n1Cc1ccc(-c2ccccc2-c2noc(=O)[nH]2)cc1 [Azilsartan medoxomil],0.988,0.962,1,0.998
CC(C)(C)C(=O)C(Oc1ccc(Cl)cc1)n1ccnc1 (stereo not drawn) [Climbazole],0.968,0.984,0.993,0.953
O=C(O)Cc1ccccc1Oc1ccc(Cl)cc1Cl [Fenclofenac],0.992,1.05,1.02,1.02
CO/N=C(\C(=O)N[C@@H]1C(=O)N2C(C(=O)[O-])=C(C[n+]3cccc4c3CCC4)CS[C@H]12)c1csc(N)n1 [Cefpirome sulfate],0.0131 (active),0.00672 (active),0.00453 (active),0.00385 (active)
CC(=O)Oc1ccccc1C(=O)Nc1ncc([N+](=O)[O-])s1 [Nitazoxanide],0.0128 (active),0.0145 (active),0.922,0.414
C[C@@H](NCCCc1cccc(C(F)(F)F)c1)c1cccc2ccccc12 [Cinacalcet hydrochloride],1.01,1.02,1.01,0.996
COc1ccc(C[C@@H]2c3cc(OC)c(OC)cc3CC[N@+]2(C)CCC(=O)OCCCCCOC(=O)CC[N@@+]2(C)CCc3cc(OC)c(OC)cc3[C@H]2Cc2ccc(OC)c(OC)c2)cc1OC [Cisatracurium besylate],1.06,1.05,1.02,0.994
CC[N+]1(CC)CCC(=C(c2ccccc2)c2ccccc2)C1C (stereo not drawn) [Prifinium Bromide],0.997,0.989,1,0.935
O=C(NC1CCN(CCCCC2(C(=O)NCC(F)(F)F)c3ccccc3-c3ccccc32)CC1)c1ccccc1-c1ccc(C(F)(F)F)cc1 [Lomitapide],1.01,1.05,1.01,1
CN(C)C(=O)COC(=O)Cc1ccc(OC(=O)c2ccc(NC(=N)N)cc2)cc1 [Camostat mesylate],1.02,1.03,0.997,1
Cc1nc(C)c(Cl)c(O)c1Cl [Clopidol],1.01,0.991,1.01,0.983
CC(C)OC(=O)CCC/C=C\C[C@@H]1[C@@H](CC[C@@H](O)CCc2ccccc2)[C@H](O)C[C@@H]1O [Latanoprost],0.958,0.966,1.01,0.896
Nc1ccc(S(=O)(=O)Nc2cnc3ccccc3n2)cc1 [Sulfaquinoxaline sodium salt],1.01,1.04,0.985,1
CCOC(=O)c1ccc(C#Cc2ccc3c(c2)C(C)(C)CCS3)nc1 [Tazarotene],0.993,1.02,1,0.982
NC(=O)Cc1cccc(C(=O)c2ccccc2)c1N [Nepafenac],1.03,1.01,0.996,1.02
CCCCCNC(=N)N/N=C/c1c[nH]c2ccc(OC)cc12 [Tegaserod maleate],0.999,0.991,0.994,0.941
CC(=O)OC(C)OC(=O)C(C)c1ccc(-c2ccccc2)c(F)c1 (stereo not drawn) [Flurbiprofen axetil],1.09,1.1,1.01,0.856
